# ARNT-TACC3 inh: disruptors of ARNT/TACC3 protein interaction, primary screen, biochemical, AlphaScreen, single concentration | Transforming acidic coiled-coil-containing protein 3 (Homo sapiens), Q9Y6A5 | AlphaScreen His-ARNT PAS-B/GST-TACC3 binding, luminescence; TACC3 fragment carries E629A point mutation | inhibition, % at 9.99 µM | 0.66% of 390,000 active | AID 623870, 2012;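 active means mean inhibition of replicates at least 50% and at least half of replicates each reaching 50%; inconclusive means half or more replicates reach 50% but mean below 50%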;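 further: 0% = complete ARNT plus TACC3 wells and 100% = ARNT alone without TACC3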
# Cardio protect: cardioprotection against H2O2-induced cell death, primary screen, uHTS, H9c2 cells, ATPLite luminescence; 0.63% of 360,000 active; H9c2 cardiomyocytes, H2O2 injury protection, 2 h; protection from H2O2 cell death, % at 20 µM;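 active means compounds giving at least 50% protection of heart cells from peroxide-induced death in the single-dose screen, raw or plate-pattern-corrected value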;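 further: 0% = DMSO wells with peroxide and 100% = DMSO wells without peroxide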
# Vif imaging: HIV Vif self-association inhibitors, primary screen, imaging, HEK293T, single point; 0.35% of 340,000 active; HEK293T cells, Vif self-association by quenched fluorescence, 24 h; inhibition, % at 7.49 µM; AID 602346, 2012; in the data active means inhibition above about 50%, passing the limit was not always enough; inconclusive means no clear call, values can overlap the other calls; inactive means below about 31%
# aDG glyco up: activators of alpha-DG glycosylation, primary screen, uHTS, Pro5-aDG cells, AlphaScreen. alpha-DG glycosylation AlphaScreen (IIH6); 0% Pro5, 100% B10-LARGE cell signal. activation, % at 10 µM. 0.22% of 360,000 active;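 active means activation of at least 8% versus controls, or a plate z-score of at least 8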;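 further: Pro5 are CHO cells carrying HIG-tagged alpha-DG that lacks glycosylation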
# N-glyco inh: increase of ERlucT glycosylation luciferase signal, primary screen, N-linked glycosylation inhibitor project, D54 ERlucT cells, luminescence, set 2; D54 ERlucT glycosylation luciferase reporter, 24 h; percent of 100 nM tunicamycin response; reporter increase, % at 12.5 µM; 0.23% of 360,000 active; AID 588692, 2011;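 active means mean luciferase reporter signal, scaled so untreated is 0 and the glycosylation-blocking control 100, at or above a set limit in every replicate; inconclusive means mean reaches the limit but not every replicate does; inactive means mean below the limit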;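 further: luciferase carries N-glycosylation sites so blocking glycosylation raises the light; 0% = median of neutral control wells and 100% = median of 100 nM tunicamycin wells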
# Starred values were filed as active, the others as inactive; ? = inconclusive; nt = no result shown. Only some compounds are listed: those with a hit (about 1.7% of all), similar ones and a draw of the others.
SMILES,ARNT-TACC3 inh,Cardio protect,Vif imaging,aDG glyco up,N-glyco inh
CO[C@H]1CN(C)C(=O)c2cccc(C#N)c2OC[C@H]2O[C@H](CC[C@H]2OC)CCN(C)C(=O)[C@H]1C,-3.3,nt,nt,nt,nt
CO[C@@H]1CN(C)C(=O)c2cc(NC(C)=O)ccc2OC[C@H](C)NC[C@@H]1C,-1.0,nt,nt,nt,nt
CCN(CC)C(=O)c1[nH]cnc1C(=O)NCCCCCNC(=O)OC(C)(C)C,-2.4,0.7,nt,0.0,-1.1
Nc1nnc(CC(=O)N/N=C\c2cc([N+](=O)[O-])ccc2O)s1,64.9*,17.3,6.8,0.1,-1.6
C[C@@H]1CN([C@H](C)CO)C(=O)Cc2cc(NS(=O)(=O)c3cn(C)cn3)ccc2O[C@@H]1CN(C)Cc1ccc(C(F)(F)F)cc1,-2.0,nt,nt,nt,nt
COc1ccc2c(c1)OC[C@H]1[C@H]2N2C(=O)c3ccccc3NC(=O)[C@@]2(C)[C@H]1c1ccccc1,-9.6,0.7,-0.4,0.5,4.8
Cn1c(-c2ccc3c(c2)OCO3)cnc1N,53.9*,5.0,0.9,-0.2,1.7
Cc1cc(NC(=O)CSc2nc3c(sc4ccccc43)c(=O)n2CCCN2CCOCC2)n[nH]1,0.0,14.7,94.0*,-0.4,12.5
Cc1nc2ccc(NC(=S)NCCCO)cc2nc1C,10.9,-0.3,-11.1,0.0,-1.3
O=C(/C=C/Sc1ccccc1)c1ccc(Cl)cc1,3.4,-20.7,10.7,-0.3,43.8*
CC(=O)Nc1c2c3c(cccc3n(C)c1=O)C(=O)c1ccccc1-2,1.1,-0.1,8.3,-0.2,3.1
Cc1cc(O)c2c(c1)C(=O)c1cc(O)cc(O)c1C2=O,0.6,-42.0,-1.3,-0.2,0.1
CCc1cnc(N2[C@H](C#N)[C@H](c3ccc(C#CC(C)C)cc3)[C@@H]2CO)s1,7.4,nt,nt,nt,nt
CCN(C(=O)CSc1nnc(Nc2cccc(C)c2C)s1)C1CCS(=O)(=O)C1 (configuration not stated),-2.7,-12.5,55.6*,-0.1,2.2
CN(C)Cc1cn(CC[C@@H]2CC[C@@H](NC(=O)Nc3ccccc3F)[C@H](CO)O2)nn1,-0.5,nt,nt,nt,nt
CCN(CC(=O)Nc1ccc(OC)cc1)C(=O)c1cc(-c2cccs2)nn1-c1ccccc1,-3.1,69.3*,-9.2,-0.4,-4.8
CN1CCN(C(c2ccc(Br)cc2)c2cc(Cl)c3cccnc3c2O)CC1 (configuration not stated),nt,-14.7,20.3,0.1,37.0*
C[C@H]1CN([C@@H](C)CO)C(=O)Cc2cc(NS(=O)(=O)c3cn(C)cn3)ccc2O[C@@H]1CN(C)S(C)(=O)=O,-1.6,nt,nt,nt,nt
CCOc1c(C(N)=O)c(-c2ccccc2)c2c(=O)[nH]c3ccccc3n12,0.7,-4.4,31.7*,-0.4,0.6
CCOc1cc(N2CCOCC2)c(OCC)cc1NC(=O)c1nn(CC)c(=O)c2ccccc12,4.1,53.9*,-6.7,-0.6,-7.6
Oc1c(CN2CCCCC2)ccc2cccnc12,88.6*,-7.9,-7.4,-0.3,-11.6
O=C(C[C@@H]1C[C@H]2c3cc(NC(=O)c4cccnc4)ccc3O[C@H]2[C@@H](CO)O1)NCc1cccc(F)c1,3.7,nt,nt,nt,nt
CN1CCN(C(=O)C[C@H]2C[C@@H]3c4cc(NC(=O)Nc5ccccc5F)ccc4O[C@@H]3[C@H](CO)O2)CC1,0.5,nt,nt,nt,nt
C=CCN1C(=O)/C(=C2/Sc3ccccc3N2CCCS(=O)(=O)O)SC1=S,4.4,12.7,1.3,0.3,1.2
CN(CCN(C)C(=O)c1[nH]cnc1C(=O)Nc1ccccc1)C(=O)c1[nH]cnc1C(=O)Nc1ccccc1,-17.0,18.0,-0.7,-0.1,0.9
SMILES,ARNT-TACC3 inh,Cardio protect,Vif imaging,aDG glyco up,N-glyco inh
Cc1ccc(Nc2nnc(SCn3nnc4ccccc4c3=O)s2)cc1,-3.8,2.2,-4.3,0.0,-1.4
C[C@@H]1CN([C@H](C)CO)C(=O)c2cccc(NC(=O)c3ccc(-c4nccs4)cc3)c2O[C@@H]1CN(C)C(=O)Nc1ccccc1,-1.1,nt,nt,nt,nt
O=C(NNC(=O)c1ccc2ccccc2c1)c1cccc(Br)c1,-4.2,8.8,13.9,-0.2,0.2
OC[C@H]1[C@H](c2ccc(C#CC3(O)CCCC3)cc2)[C@@H]2CN(Cc3cncnc3)CCCCN12,1.2,nt,nt,nt,nt
COc1cc(N)c2ncccc2c1Br,107.4*,-5.1,-4.6,0.0,7.7
O=C1c2ccccc2NC(c2ccc(-c3cccc([N+](=O)[O-])c3)o2)N1O (configuration not stated),15.7,55.6*,-4.6,0.3,1.1
CCC(=O)Nc1ccc2c(c1)C(=O)N(C)C[C@H](OC)[C@H](C)CN(C(=O)c1cnccn1)[C@H](C)CO2,-14.4,nt,nt,nt,nt
CCC(=O)Nc1ccc2c(c1)C(=O)N(C)C[C@@H](OC)[C@H](C)CN(C(=O)CC1CC1)[C@H](C)CO2,-4.3,nt,nt,nt,nt
CC(=O)c1sc(NC(=O)COc2ccc([N+](=O)[O-])cc2)nc1C,-7.8,0.2,98.4*,0.1,1.7
CNCCCNC(=O)c1ccc(/C=N/O)nc1,61.0*,5.6,-4.5,0.1,2.8
COc1cc(CN2CCCCCC2)cc([N+](=O)[O-])c1O,-8.0,3.9,17.2,0.0,1.7
CCOC(=O)N1CCC(NC(=O)c2cc3c(-c4ccccc4F)nn(C)c3s2)CC1,-2.7,50.4*,-4.0,-0.2,0.6
C/C=C/c1ccc([C@@H]2[C@@H](CO)N(C(=O)COC)[C@@H]2CNC(=O)CC)cc1,-8.6,nt,nt,nt,nt
COc1ccc(NC(=O)c2cc(-c3cc(OC)c(OC)c(OC)c3)nc3ccccc23)cc1OC,6.1,63.1*,-12.3,-0.3,-0.9
CC(C)C(=O)Nc1cccc(-c2nc3ccccc3c(=O)o2)c1,nt,-7.2,6.5,0.2,-2.1
Cc1cc(C(=O)N2CCN(c3ccc([N+](=O)[O-])cc3)CC2)co1,2.7,-12.3,86.2*,0.7,0.4
COc1ccc(NCc2cc3cc(OC)ccc3[nH]c2=O)cc1,-0.3,99.0*,3.0,0.0,2.0
O=C(COC(=O)C(Cc1ccccc1)NC(=O)c1cccs1)NCc1ccccc1 (configuration not stated),-13.0,-5.5,59.2*,-0.1,0.7
O=C1[C@H]2[C@@H](c3ccc(F)cc3)N3C(=O)N(c4cccc(Cl)c4)C(=O)[C@@]3(Cc3ccccc3)[C@H]2C(=O)N1C1CCCCC1,-5.4,-1.9,0.0,0.9,72.2*
O=c1[nH]c(-c2ccccn2)nc(C(F)(F)F)c1Br,62.9*,32.5,-4.8,4.5,4.5
O=C(NCC(=O)N(Cc1cccs1)C(C(=O)NC1CCCC1)c1ccco1)c1cccs1 (configuration not stated),2.2,59.3*,0.5,-0.1,-1.6
C[C@H](CO)N1C[C@H](C)[C@H](CN(C)Cc2ccc(C(=O)Nc3ccccc3N)cc2)OCc2cn(nn2)CCCC1=O,4.0,nt,nt,nt,nt
COc1ccc(Cl)cc1NC(=O)NCC1CCN(Cc2cc(C)ccc2C)CC1,3.8,-9.6,0.7,1.1,-6.5
Cc1cccc(C)c1-n1nnnc1SCc1nc(N)nc(N(C)C)n1,-2.3,-2.2,128.7*,-0.3,3.1
